Reference: PubChem BioAssay (Tox21)
Results filed as inconclusive are left out. Where a call stands in place of a potency, no number is given. Activity calls are given as the source filed them. Calls come from the whole dose curve; as a rule, active = well fitted cell-killing curve with a large enough effect in the repeat runs; inconclusive = weak or mixed curves; inactive = flat fitted curve, though single readings scatter.

Experiment: qHTS assay to identify small molecule antagonists of the estrogen related receptor (ERR) signaling pathway from Tox21 library - cell viability counter screen (AID 1224834); note: nearly all actives have a fitted effect of over 30% in size
Conditions: ERR reporter cells viability, CellTiter-Fluor, 17.5 h; series mostly up to 92.4 µM
Text: National Center for Advancing Translational Sciences [NCATS]
NIH Chemical Genomics Center [NCGC]
U.S. Environmental Protection Agency [EPA]
National Institutes of Environmental Health Sciences [NIEHS]
National Toxicology Program [NTP]
U.S. Food and Drug Administration [FDA]
Estrogen related receptors (ERRs), the first orphan nuclear receptors discovered, play an important role in the control of cellular energy metabolism. ERRs are required for high-energy production in response to the environmental challenges. ERR-alpha was also identified as an adverse marker for breast cancer progression; ERR-alpha-positive tumors have a poor prognosis. To screen and to identify environmental compounds that perturb the ERR signaling pathways could provide valuable information for potential therapeutic or preventive measures in the treatment of metabolic disease. To differentiate true ERR antagonists or agonist from cytotoxic substances, the assay is multiplexed with cell viability assay.
Tox21 Assay Protocol Summary:
The ERR cells were dispensed at 2,000 cells/5 ul/well in 1536-well white plates using a Multidrop dispenser. After the assay plates were incubated at a 37 C/5% CO2 incubator for 6 hours, 23 nL of compounds dissolved in DMSO, positive and negative controls or DMSO only was transferred to the assay plate by a pin tool. The plates were incubated at 37 C for 17.5 hours. 1 ul/well of CellTiter-Fluor reagent was added into the assay plates using a Flying Reagent Dispenser. After 30-minute incubation at 37 C/5% CO2, the fluorescence intensity in the plates was measured using a ViewLux plate reader.
Potency is the fitted concentration of half-maximal effect.

Row | SMILES | Potency | viability change, negative = cytotoxic
1 | BrCc1cccc(Oc2ccccc2)c1 | inactive | 
2 | O=C(O)Cc1cn(-c2ccccc2)nc1-c1ccc(Cl)cc1 | inactive | 
3 | Cc1c(I)c(=O)n(-c2ccccc2)n1C | inactive | 
4 | COCCOCCOCCOCCO | inactive | 
5 | CC(=O)OC(C)OC(=O)C(C)c1ccc(-c2ccccc2)c(F)c1 (stereo not given) | inactive | 
6 | CN1C(C)(C)CCCC1(C)C | inactive | 
7 | CCc1ccc(C=O)cc1 | inactive | 
8 | O=C(/N=N/C(=O)OCc1ccccc1)OCc1ccccc1 | inactive | 
9 | O=C(NCCN1CCOCC1)c1ccc(Cl)cc1 | inactive | 
10 | CN(C)C(=O)CNC(=O)Cc1ccccc1 | inactive | 
11 | C[Si](C)(C)C | inactive | 
12 | Cc1cccc2nccnc12 | inactive | 
13 | N[C@@H](COP(=O)(O)O)C(=O)O |  | -0.524% [at 19 µM] (inactive)
14 | CCCN1C[C@H](CSC)C[C@@H]2c3cccc4[nH]cc(c34)C[C@H]21 | inactive | 
15 | COc1nccnc1NS(=O)(=O)c1ccc(N)cc1 | inactive | 
16 | COCCc1ccc(OCC2CO2)cc1 (stereo not given) | inactive | 
17 | CCCOC(=O)C(C)O (stereo not given) | inactive | 
18 | O=C(OCC(COC(=O)c1cccnc1)(COC(=O)c1cccnc1)COC(=O)c1cccnc1)c1cccnc1 | inactive | 
19 | O=C(O)c1cc(Br)c(O)c(Br)c1 | inactive | 
20 | CO[C@@H]1[C@@H](OC(N)=O)[C@@H](O)[C@H](Oc2ccc3c(O)c(NC(=O)c4ccc(O)c(CC=C(C)C)c4)c(=O)oc3c2C)OC1(C)C | inactive | 

Row | SMILES | Potency | viability change, negative = cytotoxic
21 | CC(C)=O | inactive | 
22 | CCOC(=O)c1ncn2c1CN(C)C(=O)c1cc(F)ccc1-2 | inactive | 
23 | O=C(O)CCSSCCC(=O)O | inactive | 
24 | Cc1ccc2c(c1)OCC(=O)CO2 | inactive | 
25 | COc1ccc(C2CNC(=O)C2)cc1OC1CCCC1 (stereo not given) | inactive | 
26 | NNc1nnc(NN)c2ccccc12 | inactive | 
27 | CC(C)CCCCOC(=O)c1ccccc1C(=O)OCCCCC(C)C | inactive | 
28 | Cc1cccc(C)c1OCC(C)N (stereo not given) | inactive | 
29 | OCCN(CCO)c1cccc(Cl)c1 | inactive | 
30 | Cc1ccccc1N=O | inactive | 
31 | O=C1c2ccccc2C(=O)N1CCl | inactive | 
32 | CC(=C(CCOC(=O)C(C)C)SSC(CCOC(=O)C(C)C)=C(C)N(C=O)Cc1cnc(C)nc1N)N(C=O)Cc1cnc(C)nc1N | inactive | 
33 | CCCC/C=C/C=C\C=O | inactive | 
34 | Nc1ccc([N+](=O)[O-])c(N)c1 | 47.3 µM (active) | 
35 | C=C(C)C(=O)OCCN(CC)CC | inactive | 
36 | O=C(O)c1cc(Cl)cc([N+](=O)[O-])c1Cl | inactive | 
37 | CC(=O)/C=C/C1C(C)=CCC(C)C1(C)C (stereo not given) | inactive | 
38 | CC1COc2ccccc2N1 (stereo not given) | inactive | 
39 | CCCCN | inactive | 
40 | CC(CO)c1ccccc1 (stereo not given) | inactive | 
